Source: PubChem
HT1080NT lethal – kills 2HG-producing HT-1080-NT fibrosarcoma cells; HT-1080-NT fibrosarcoma viability, CellTiter-Glo ATP luminescence, 48 h; Potency, µM (top dose mostly 46.1 µM), inactives show top-dose activity, negative = less viability, actives largely listed as cytotoxic; 1.6% of 360,000 active;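 also: NT is the 2HG producing partner of a matched IDH1 knockdown line; 0% = DMSO-treated cells and -100% = media-only wells without cells; nearly all actives have a fitted effect of over 55% in size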
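750 cells/well, RPMI + 5% FBS; 2 h settle, compound pin-transfer, 48 h at 37 degrees C. CellTiter-Glo 10 min RT, luminescence. Normalized to DMSO and media-only wells.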
KB-3-1 cytotox – KB-3-1 parental cell cytotoxicity; Potency, µM (series often up to 46.1 µM), hits mostly cytotoxic; 1.4% of 400,000 active; AID 1347075; KB-3-1 viability, CellTiter-Glo ATP luminescence, 72 h; also: nearly all actives have a fitted effect of over 60% in size
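KB-3-1 cells, DMEM (no phenol red) + 10% FBS; compound by pin transfer, 72 h, 37 °C. Readout: CellTiter-Glo luminescence after 10 min. Data normalized, curve-fitted.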
HT1080 IDH1KD tx – HT-1080 IDH1 knockdown cell toxicity (counter line); HT-1080 IDH1 knockdown viability, ATP luminescence, 48 h; Potency, µM (titrated, usually from 46.1 µM), for inactives: at the highest dose activity, negative = toxicity, actives largely listed as cytotoxic; 2% of 360,000 active; AID 686971;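 also: 0% = DMSO wells and -100% = cell-free medium wells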
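% activity derives from luminescence (CellTiter-Glo), normalised to DMSO and no-cell wells. HT-1080-IDH1KD cells, 750/well, had 48 h compound exposure at 37 °C.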
TDP1 cell CPT – DT40-hTDP1 cell growth loss with CPT; chicken DT40 Tdp1-/-;hTDP1 cells + 20 nM CPT, ATP luminescence, 48 h; Potency, µM (titrated, usually from 46.2 µM), for the others: at the highest dose activity change, negative = growth inhibition, hits mostly inhibitors; 12% of 420,000 active; AID 686979; also: nearly all actives have a fitted effect of over 55% in size
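Chicken DT40 Tdp1-/- cells stably complemented with human TDP1 were seeded at 400 cells/well in medium containing 20 nM camptothecin, exposed to pin-transferred compounds, and grown at 37 °C for at least 48 hr. Viability was read as ATP luminescence.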
DT40 TDP1 no CPT – qHTS for Inhibitors of human tyrosyl-DNA phosphodiesterase 1 (TDP1): qHTS in cells in absence of CPT; DT40 Tdp1-/- hTDP1 cells, no CPT, ATP luminescence, 48 h; Potency, µM (highest dose often 46.2 µM), for the others: at the top dose activity change, negative = growth inhibition, most hits filed as inhibitors; 15% of 420,000 active; AID 686978, 2013; also: nearly all actives have a fitted effect of over 55% in size
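DT40 Tdp1-/-;hTDP1 cells, no CPT (DMSO vehicle only), 400 cells/well; compounds pin-transferred; ≥48 hr, 37 °C; CellTiter-Glo 30 min RT dark, luminescence read.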
KB-V1 cytotox – kills drug-selected multidrug resistant KB-V1 cells | AID 1347076 | Potency, µM (series often up to 46.1 µM), actives largely listed as cytotoxic | KB-V1 MDR cells viability, CellTiter-Glo, 72 h | 3.4% of 400,000 active; also: nearly all actives have a fitted effect of over 60% in size
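qHTS viability screen in drug-selected KB-V1 MDR cells: 72 h compound treatment at 37 degrees C, ATP luminescence end point.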
* hit, by the source's call; i = inactive; ? = inconclusive; . = no result shown. A selection: hits, their analogues and other compounds. The true share with any hit is near 19%. Calls follow the shape of the dose curve; as a rule, active = well fitted curve in the direction sought with a large enough effect; inconclusive = small, poorly fitted or top-dose-only effect, or another doubt; inactive = no such curve, though single readings can be large; an effect the other way counts as inactive or inconclusive. Unless noted, % is scaled to controls: 0 for no effect and ±100 for the full control effect; potency is read from the fitted curve at half-maximal effect.

SMILES | HT1080NT lethal | KB-3-1 cytotox | HT1080 IDH1KD tx | TDP1 cell CPT | DT40 TDP1 no CPT | KB-V1 cytotox
COc1ccc(N2CCN(C(=O)c3cc(-c4cc(OC)ccc4OC)nc4ccccc34)CC2)cc1 | -8.0% | ? | -19.3% | 23.1µM* | 23.1µM* | ?
O=c1c(F)cn(C2CCCO2)c(=O)n1Cc1ccc(Cl)cc1 (stereo not drawn) | -0.4% | i | -6.9% | ? | -14.3% | i
CCOc1ccc(CCNC(=O)c2cnc3sc(N4CCCCC4)nn3c2=O)cc1 | . | i | . | ? | -25.2% | i
CCOC(=O)C1CCC(CN(Cc2cccc(Br)c2)S(=O)(=O)c2ccc(Cl)cc2)CC1 (stereo not drawn) | . | i | . | 29.1µM* | 20.6µM* | i
C#Cc1ccc(NC(=O)C2(C)CCN2C(=O)C2(c3ccccc3)CC2)cc1 (stereo not drawn) | -5.4% | i | ? | ? | ? | i
Cc1ccc(/C=N/NC(=O)c2ccc3c(c2)OCCO3)s1 | ? | 20.6µM* | 13µM* | 20.6µM* | 20.6µM* | ?
CCOc1ccc(-c2cc(C(=O)NCc3ccc(OC)cc3)c3c(-c4ccc(F)cc4)[nH]nc3n2)cc1 | . | i | . | -0.3% | 0.3% | ?
CCN(CC(=O)NCc1cccs1)C(=O)c1ccc(S(=O)(=O)N(CC)c2ccccc2)cc1 | 7.5% | i | 1.8% | -5.6% | -17.5% | i
Cc1ccc(S(=O)(=O)NCCC(=O)Nc2nnc(C3CC3)s2)cc1C | 3.8% | i | -0.2% | -1.2% | -1.5% | i
COc1cc(OC)c(NC(=O)CCCn2nc(C)c3c(C)n(-c4ccccc4)nc3c2=O)cc1Cl | . | i | . | ? | ? | i
COc1cccc(COC(=O)C2CCN(S(=O)(=O)c3ccc(C)cc3C)CC2)c1OC | 4.3% | i | 7.5% | -1.0% | -17.1% | i
CCc1ccccc1S(=O)(=O)Cc1ccc(C(=O)NCc2cccs2)o1 | 8.5% | i | 2.8% | 18.4µM* | ? | i
COc1ccc(CN2CCN(S(=O)(=O)c3ccc(NC(C)=O)cc3)CC2)c(OC)c1OC | -4.3% | ? | -0.6% | 16.4µM* | ? | i
COc1ccc2[nH]c(I)c(CCNC(C)=O)c2c1 | . | . | . | 0.8% | 3.8% | .
O=C(c1ccc(=O)[nH]c1)N(Cc1cccs1)C1(C(=O)NC2CCCC2)CCCCC1 | 9.4% | i | 13.9% | -1.1% | -6.3% | i
O=C(OCc1ccccc1)N1CCOCCN(C(=O)OCc2ccccc2)CCOCC1 | -2.6% | i | -3.6% | 25.9µM* | 25.9µM* | ?
O=C1N/C(=C\c2ccccc2)c2ccccc21 | ? | i | ? | 20.6µM* | 23.1µM* | ?
COc1ccc(NC(=O)Cn2cc(C(C)=O)c3ccccc32)cc1 | ? | ? | -9.0% | 5.17µM* | ? | i
COc1ccc(-n2ncc(C(C)NS(=O)(=O)c3cc(C)sc3C)c2C)cc1 (stereo not drawn) | 0.4% | i | -6.6% | ? | 16.4µM* | ?
COc1ccc(NC(=O)CCN2C(=O)[C@@H]3[C@H](C2=O)[C@H]2C=C[C@@H]3C2)cc1 | 18.4µM* | i | ? | ? | -14.7% | i
O=C(NCCCN1CCCC1)c1ccc2c(c1)N(Cc1cccc(Cl)c1)C(=O)c1ccccc1S2(=O)=O | -2.1% | i | -0.6% | ? | ? | i
O=C(NCCC1=CCCCC1)c1cccc(S(=O)(=O)N2CCCCC2)c1 | 6.9% | i | 0.7% | ? | 23.1µM* | ?
CCCC(=O)Nc1ccc(-c2cn3cccnc3n2)cc1 | 17.7% | i | 15.0% | -4.1% | ? | i
Cc1ccc(NC(=O)CSc2nc3ccccc3c3nc(CCc4c(C)n[nH]c4C)nn23)cc1F | -27.9% | i | 7.94µM* | 7.31µM* | 6.51µM* | i
COc1cccc(C2N(Cc3ccccc3)C(=O)C2(F)F)c1OC (stereo not drawn) | 3.8% | i | 3.2% | -23.8% | -9.0% | i
SMILES | HT1080NT lethal | KB-3-1 cytotox | HT1080 IDH1KD tx | TDP1 cell CPT | DT40 TDP1 no CPT | KB-V1 cytotox
COc1cccc2c1C(=N)c1c(O)c3c(c(O)c1C2=O)CC(O)(C(C)=O)CC3OC1CC(N)C(O)C(C)O1 (stereo not drawn) | 20.6µM* | ? | 20.6µM* | 0.164µM* | 0.184µM* | ?
O=C(Cn1cnc2nc3c(cc2c1=O)CCCC3)Nc1ccc(F)cc1Cl | . | i | . | 1.8% | -14.3% | i
CN1CCN(c2ccc(NC(=O)c3cc(S(N)(=O)=O)ccc3N3CCOCC3)cc2)CC1 | 2.1% | i | -0.5% | 9.8% | 3.5% | i
Cc1ccc(O)c(-c2cc(-c3ccccc3F)[nH]n2)c1 | 23.1µM* | ? | 20.6µM* | ? | ? | i
COC(=O)C(NC(=O)c1ccccc1)c1ccccc1 (stereo not drawn) | 4.0% | i | 6.1% | -14.8% | 2.5% | i
CSc1cccc(NC(=O)c2cnn(-c3ccc(F)cc3)c2-n2cccc2)c1 | . | i | . | . | . | ?
CCOC(=O)[C@H]1[C@H]2COc3cc(OC)ccc3[C@@H]2N2C(=O)N(c3cccc(Cl)c3)C(=O)[C@@]12C | -27.8% | i | -5.8% | ? | 29.1µM* | ?
CCCCOC(=O)Cn1nnc2sc(-c3ccccc3)cc2c1=O | . | i | . | -13.7% | -20.1% | i
Fc1ccc(-c2nnn3c2nc(NCc2ccccc2)c2ccccc23)cc1 | 20.2% | i | -3.9% | -17.2% | ? | i
CCOC(=O)c1sc2nc(CC(=O)OC)nc(N3CCN(c4ccccn4)CC3)c2c1C | ? | i | 0.0% | 23.1µM* | 18.4µM* | i
COc1ccccc1N(CC(=O)Nc1ccc(Br)cc1F)S(=O)(=O)c1cccs1 | -19.0% | ? | -12.1% | ? | ? | i
CCN(CC(=O)Nc1cccc(S(=O)(=O)N(C)c2ccccc2)c1)Cc1ccccc1 | -2.2% | i | -0.1% | 18.4µM* | ? | ?
COc1ccc(CC(=O)NCCc2sc(-c3cccc(F)c3)nc2C)cc1 | . | i | . | -27.0% | ? | i
